Bioassay records deposited in PubChem by National Center for Advancing Translational Sciences (NCATS).
Most compounds without a hit are left out; they make up all but 9% or so of the library.
HPGD inh = blocks human HPGD enzyme activity; P15428; Potency, µM, hits mostly inhibitors; purified HPGD, NADH fluorescence kinetic, PGE2 substrate; 150,000 compounds, 4.3% hits
Target sequence (P15428 whole entry, looked up): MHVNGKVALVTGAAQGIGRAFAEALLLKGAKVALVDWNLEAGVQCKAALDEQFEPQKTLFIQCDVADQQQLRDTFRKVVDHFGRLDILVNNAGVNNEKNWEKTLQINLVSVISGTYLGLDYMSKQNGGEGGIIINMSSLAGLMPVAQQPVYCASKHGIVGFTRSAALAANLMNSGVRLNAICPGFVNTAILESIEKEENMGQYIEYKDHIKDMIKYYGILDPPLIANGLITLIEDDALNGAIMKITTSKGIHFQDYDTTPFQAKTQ
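20 nM HPGD preincubated 15 min at room temperature with compound in 50 mM Tris-HCl pH 8, 0.01% Tween 20. Started with 1 mM NAD+ and 30 uM prostaglandin E2; NADH fluorescence (360/450 nm) read 5 times over 30-s intervals, last minus first.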
ALDH1A1 inh = blocks purified human ALDH1A1 activity; 220,000 compounds, 7.3% hits; Potency, µM (series often up to 75.3 µM), hits mostly inhibitors; AID 1030; Purified ALDH1A1, NADH fluorescence, propionaldehyde substrate; P00352
IMPase cell inh = IMPase inhibition in cells; P97697; CHO-M1 cells, IP1 accumulation, HTRF TR-FRET ratio; inhibition (IP1 accumulation), % at 46.1 µM; 120,000 tested, under 10 active; AID 901; active = well fitted curve in the direction sought with a large enough effect in the signal ratio, not every such curve was filed as active; inconclusive = small, poorly fitted or top-dose-only effect, or a change in a side signal; inactive = no such curve, though single readings can be large or run the other way; the % refers to the signal ratio;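 note: cells stimulated with carbachol in lithium chloride buffer; higher means more IMPase inhibition seen as more IP1 and lower FRET ratio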
Target sequence (P97697 whole entry, looked up): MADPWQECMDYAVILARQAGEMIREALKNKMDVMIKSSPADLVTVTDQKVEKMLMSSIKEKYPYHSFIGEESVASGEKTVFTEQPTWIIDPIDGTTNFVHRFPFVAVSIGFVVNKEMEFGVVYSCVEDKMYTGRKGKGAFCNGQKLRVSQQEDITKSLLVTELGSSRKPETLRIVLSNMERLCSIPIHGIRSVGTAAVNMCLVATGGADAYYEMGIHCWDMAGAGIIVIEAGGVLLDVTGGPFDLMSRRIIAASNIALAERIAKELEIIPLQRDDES
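In this qHTS, compounds (final up to 46 uM) act on CHO-M1 cells that are then activated through the M1 receptor with carbachol, in pH 7.4 buffer containing 50 mM LiCl, for 30 min. IP1 accumulation is quantified by the IP-One immunoassay.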
Of the large screens only hits and unclear results are named; the others gave an inactive call. Unless noted, calls come from the whole dose curve; as a rule, active = well fitted inhibition curve with a large enough effect (not every such curve was filed as active); inconclusive = small, poorly fitted or top-dose-only effect, or another doubt; inactive = no such curve, though single readings can be large or run the other way.

Cc1ccc(-c2nc(N)sc2CC(=O)OCC(=O)NCCC(C)C)cc1	none (no result: IMPase cell inh)
O=C(OCc1cccc([N+](=O)[O-])c1)c1cc(=O)[nH]c2ccccc12	none (no result: HPGD inh, IMPase cell inh)
COc1ccc(CCNc2c([N+](=O)[O-])c(=O)oc3ccccc23)cc1OC	HPGD inh 15.8µM
N/C(=N\O)c1ccccc1N1CCCCC1	none (no result: HPGD inh, IMPase cell inh)
COc1c(O)ccc(/C=C(\C#N)c2nc3ccccc3[nH]2)c1[N+](=O)[O-]	HPGD inh 28µM (no result: IMPase cell inh)
Cc1cccc(C(CC(=O)N2CCCC2)c2ccccc2)c1O (centres undefined)	HPGD inh 11µM
CCCn1c(CN2CCN(C(=O)c3ccco3)CC2)nc2c1c(=O)n(C)c(=O)n2C	none
O=C1CCC(=O)N1c1ccc(CSc2nnnn2C2CCCCC2)cc1	ALDH1A1 inh inconclusive
Cc1nnc(C)n1/N=C/c1cccc(Oc2ccccc2)c1	none
C/C(=N/Oc1nc(C)cc(C)n1)c1ccc(F)cc1	none
COC(=O)c1sc(SC)c(-c2ccon2)c1C	none (no result: HPGD inh, IMPase cell inh)
CC1CCC(C(C)C)C(O)C1 (centres undefined)	none (no result: IMPase cell inh)
Cc1ccccc1Nc1nnc(-c2ccc(C)c(S(=O)(=O)NCC3CCCO3)c2)c2ccccc12 (centres undefined)	none (no result: HPGD inh, ALDH1A1 inh)
Cc1nc2nc(SCC(=O)c3cccc([N+](=O)[O-])c3)[nH]c2cc1Br	ALDH1A1 inh inconclusive (no result: HPGD inh)
COc1ccc(C)cc1S(=O)(=O)n1nc(C)cc1C	none (no result: HPGD inh, IMPase cell inh)
CCOC(=O)Cn1nc(-c2ccc(Cl)cc2)ccc1=O	none
NC(=O)c1c(NC(=O)CN2C(=O)CCC2=O)sc2c1CCCCC2	HPGD inh inconclusive, ALDH1A1 inh 14µM, IMPase cell inh inconclusive
CCCc1nc(SCC(=O)N2CCC(Cc3ccccc3)CC2)c2c(=O)n(C)c(=O)n(C)c2n1	ALDH1A1 inh 18µM
O=C(COc1ccccc1Cl)NC(=S)Nc1cccc(NC(=O)c2ccccc2Cl)c1	ALDH1A1 inh inconclusive
CCN(CC)c1ccc(C=C2C(=O)OC(c3ccccc3)OC2=O)cc1 (centres undefined)	ALDH1A1 inh 0.28µM (no result: HPGD inh, IMPase cell inh)
COc1ccc(-c2cc(C(F)F)nn2-c2ccc(S(N)(=O)=O)cc2)cc1F	none (no result: IMPase cell inh)
Cc1c(N2C(=O)/C(=C/c3ccccc3)SC2=S)c(=O)n(-c2ccccc2)n1C	none
Cc1nc2ncnn2c(C)c1CCC(=O)Nc1ccc(S(=O)(=O)N2CCCCCC2)cc1	HPGD inh 16µM, ALDH1A1 inh 6.3µM
CCOC(=O)c1cc2c(C)[nH]c(C)c2cc(C(=O)OCC)c1=O	ALDH1A1 inh 25µM (no result: HPGD inh, IMPase cell inh)
O=S(=O)(Nc1ccc(Cl)nn1)c1ccccc1	none (no result: HPGD inh, IMPase cell inh)
CCN(CC)C(=O)Cn1c(=O)n(-c2ccccc2)c(=O)c2sccc21	none (no result: HPGD inh, IMPase cell inh)
CCOC(=O)N1CCN(CC(O)c2ccc3c(c2)CCN3)CC1 (centres undefined)	ALDH1A1 inh 17.8µM (no result: HPGD inh)
CCCCN1C(=O)/C(=C/C=C2\N(C)c3ccccc3C2(C)C)SC1=S	ALDH1A1 inh inconclusive
CC1CCN(C(=O)CSc2ccc(-c3cccc([N+](=O)[O-])c3)nn2)CC1	none (no result: HPGD inh, IMPase cell inh)
COc1ccc(C(=O)CSC2=C(C#N)C3(CCCCC3)C(C#N)=C(N)N2)cc1	ALDH1A1 inh 8.9µM (no result: HPGD inh)
COCCNCC(=O)NCC12CC3CC(CC(C3)C1)C2	ALDH1A1 inh 28µM
Cc1ccccc1CSc1nnc(C)c(=O)n1N	none (no result: HPGD inh, IMPase cell inh)
COc1cccc(N2CCN(CC(=O)C34CC5CC(CC(C5)C3)C4)CC2)c1	ALDH1A1 inh 16µM
CC(C)CCN1C(=O)CC(NNC(=O)c2ccc(S(=O)(=O)N3CCCC3)cc2)C1=O (centres undefined)	ALDH1A1 inh 13µM (no result: HPGD inh, IMPase cell inh)
Cc1cc(OCC(=O)Nc2cnn(CCCC(=O)O)c2)ccc1[N+](=O)[O-]	none (no result: HPGD inh, IMPase cell inh)
COc1cccc(OCCCOc2ccc([N+](=O)[O-])cc2Cl)c1	HPGD inh 17.8µM
CCOC(=O)Cc1cc(C(=O)Nc2ccc(Br)cc2)sc1-c1ccc(C)cc1	none (no result: HPGD inh, ALDH1A1 inh)
Cc1cccc[n+]1CC(=O)Nc1cccc([N+](=O)[O-])c1	none (no result: HPGD inh, IMPase cell inh)
CC(Oc1ccccc1)C(=O)N/N=C/c1ccccn1 (centres undefined)	none (no result: HPGD inh, IMPase cell inh)
N#Cc1sc2nc(-c3cccs3)cc(-c3ccc(Cl)cc3)c2c1N	IMPase cell inh inconclusive
Cc1nn(CCC(=O)NNC(=S)Nc2ccc([N+](=O)[O-])cc2)c(C)c1[N+](=O)[O-]	ALDH1A1 inh 4.5µM (no result: HPGD inh, IMPase cell inh)
CC1CCC2C(=O)N3CCCC3C(=O)N2C1c1ccc(Br)cc1 (centres undefined)	none (no result: HPGD inh, IMPase cell inh)
COc1ccc(OCC(=O)N2CCN(C(=O)c3ccc([N+](=O)[O-])cc3)CC2)cc1	none (no result: HPGD inh, IMPase cell inh)
NC(N)=NS(=O)(=O)c1ccc(NC(=S)NC(=O)c2ccc(Br)cc2)cc1	ALDH1A1 inh 10µM (no result: HPGD inh, IMPase cell inh)
O=C(Cc1c(F)cccc1Cl)N1CCCC1	none
O=C(CSc1nnc(-c2ccco2)n1-c1ccccc1)N1CCN(C(=O)c2ccco2)CC1	ALDH1A1 inh inconclusive
O=C(c1ccco1)N1CCN(C(c2cccs2)c2nnnn2C2CCCCC2)CC1 (centres undefined)	ALDH1A1 inh 18µM
O=C1CC(Sc2cccs2)C(=O)N1c1ccccc1 (centres undefined)	ALDH1A1 inh 13µM (no result: HPGD inh, IMPase cell inh)
Cc1ccc2nc(C)/c(=N\O)c(C)nc2c1	none
Nc1ccc(N2CCCCC2)c(Cl)c1	none (no result: HPGD inh, IMPase cell inh)
CN(C)CCCCN1CCc2c(n(C)c3ccccc23)C1=O	none (no result: IMPase cell inh)
CN[C@@H](c1ccncc1)[C@@H](NC)c1ccncc1	none (no result: IMPase cell inh)
CC(=O)C(=Nc1ccc(Cl)cc1Cl)NNc1cccc(Cl)c1	none
CCOC(=O)CCCNC(=O)COC(=O)c1ccc(O)cc1	none
COc1ccc(C2/C=C\CN(CC(C)C)CC(=O)N2Cc2cccc(F)c2)cc1 (centres undefined)	ALDH1A1 inh inconclusive (no result: IMPase cell inh)
CC(C)(C)C(=O)CSc1nc2ncc(Br)cc2[nH]1	ALDH1A1 inh inconclusive (no result: HPGD inh)
CCCCn1c(=O)c(-c2ccccc2)c(O)c2ccccc21	ALDH1A1 inh inconclusive
CCOC(=O)c1c(NC(=O)c2cccs2)sc2c1CCN(C(=O)OCC)C2	HPGD inh inconclusive, ALDH1A1 inh inconclusive
CCc1c(C)sc(NC(=O)c2cc(C3CC3)on2)c1C#N	ALDH1A1 inh inconclusive
COc1cccc(-c2nnc(SCC(=O)NC3CCCCC3)o2)c1	none (no result: HPGD inh, ALDH1A1 inh)
O=C(CC1Sc2ncnn2C1=O)Nc1ccc(Br)cc1 (centres undefined)	HPGD inh 15.8µM, ALDH1A1 inh 7.94µM
COc1cc([N+](=O)[O-])ccc1N1C(=O)C2C3C=CC(C4CC34)C2C1=O (centres undefined)	none (no result: HPGD inh, IMPase cell inh)
CNC(=O)CSc1cnc2ccccc2n1	none (no result: HPGD inh, IMPase cell inh)
CCOC(=O)CNC(=O)c1ccc(OCC(F)(F)F)cc1	none (no result: HPGD inh, IMPase cell inh)
COc1ccc(C(=O)CN2C(=O)C(C)(C)Oc3ccc(C(=O)N4CCCCCC4)cc32)cc1	HPGD inh 8.9µM
CCN(CC)c1ccc(C=C2C(=O)OC3(CCCC3)OC2=O)cc1	HPGD inh inconclusive, ALDH1A1 inh 0.71µM
CC(C)(CC(=O)O)CC(=O)NCc1c(Cl)cccc1Oc1ccccc1	none (no result: HPGD inh, IMPase cell inh)
O=C(O)[C@H]1CCCNC1	none
COc1ccc(C2/C(=C(/O)c3ccccc3)C(=O)C(=O)N2C)cc1 (centres undefined)	none
